# Measured values as given in the supplement of paper PMC10037445.
# ± gives the standard deviation of the averaged measurements. Over roughly 2,900 compounds, “NF-kB SEAP reporter activity, fold change vs agonist alone” has its median near 0.99; the highest 2% begin near 2.6. The sample holds the highest values, similar compounds and a random draw of the others, so the mix is not that of the screen.
# Columns and labels:
# [1] = tested on: RAW-Dual; assay: NF-kB SEAP reporter activity, fold change vs agonist alone; higher = enhanced NF-kB activity
# Procedure, shortened: (§1)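 Cytotoxic wells were those whose IncuCyte confluency was below 70% of agonist controls in both mask sets. The cells were RAW-Dual macrophages at 50,000 cells/well in DMEM on 384-well plates, dosed with 50 nL of library stock by pin tool, stimulated with a PRR agonist 1 h later, and kept at 37 °C, 5% CO2 for 20 hours. IRF and NF-κB reporter activity, as fold change over agonist-alone wells, came from supernatant read by QuantiLuc luminescence and QuantiBlue absorbance, respectively.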
# [2] = tested on: RAW-Dual; assay: NF-kB SEAP reporter activity, fold change vs agonist alone; cytotoxicity flag (confluency mask): cytotoxic (confluency <70% of control); higher = enhanced NF-kB activity
# Procedure, shortened: as §1
# [3] = tested on: RAW-Dual; assay: NF-kB SEAP reporter activity, fold change vs agonist alone; cytotoxicity flag (confluency mask): not cytotoxic; higher = enhanced NF-kB activity
# Procedure, shortened: as §1
# [4] = agonist: ODN 1826 (TLR9) 0.5 ug/mL
# [5] = agonist: Pam2CSK4 (TLR2/6) 0.1 ug/mL
# [6] = agonist: Pam3CSK4 (TLR2/1) 0.1 ug/mL
# [7] = library stock concentration (final ~1000-fold dilution): 10 mM, cytotoxicity flag (confluency mask): not cytotoxic, agonist: Imiquimod (TLR7) […]
# [8] = library stock concentration (final ~1000-fold dilution): 10 mM, cytotoxicity flag (confluency mask): not cytotoxic, agonist: MPLA (TLR4) […]
smiles,measurement,setting,value
CC/C=C\C/C=C\C/C=C\C/C=C\C/C=C\C/C=C\CCC(=O)NCCNC(=O)c1ccccc1O,NF-kB SEAP reporter activity,"[1]; library stock concentration (final ~1000-fold dilution): 10 mM, cytotoxicity flag (confluency mask): cytotoxic (confluency <70% of control), agonist: Imiquimod (TLR7) […]",0.248
same,NF-kB SEAP reporter activity,"[1]; library stock concentration (final ~1000-fold dilution): 10 mM, cytotoxicity flag (confluency mask): cytotoxic (confluency <70% of control), agonist: MPLA (TLR4) […]",1.54
CC/C=C\C/C=C\C/C=C\C/C=C\C/C=C\C/C=C\CCC(=O)NCCNC(=O)c1ccccc1O (library stock concentration (final ~1000-fold dilution): 10 mM),NF-kB SEAP reporter activity,[2]; agonist: LPS (TLR4) 0.1 ug/mL,0.318
same,NF-kB SEAP reporter activity,[2]; [4],0.298
same,NF-kB SEAP reporter activity,[2]; [5],0.133
same,NF-kB SEAP reporter activity,[2]; [6],0.184
C=CC(=O)N1CC(N2CCN(C(=O)CNc3cc(C4(C)CC4)c(Cl)cc3O)CC2)C1 (library stock concentration (final ~1000-fold dilution): 10 mM),NF-kB SEAP reporter activity,[3]; agonist: LPS (TLR4) 0.1 ug/mL,0.418
same,NF-kB SEAP reporter activity,[3]; [4],0.542
same,NF-kB SEAP reporter activity,[3]; [5],0.537
same,NF-kB SEAP reporter activity,[3]; [6],0.448
C=CC(=O)N1CC(N2CCN(C(=O)CNc3cc(C4(C)CC4)c(Cl)cc3O)CC2)C1,NF-kB SEAP reporter activity,[1]; [7],0.915
same,NF-kB SEAP reporter activity,[1]; [8],0.645
Cl.N=C(N)NC(=O)c1nc(Cl)c(N)nc1N.O.O (library stock concentration (final ~1000-fold dilution): 10 mM water),NF-kB SEAP reporter activity,[3]; agonist: LPS (TLR4) 0.1 ug/mL,1.07
same,NF-kB SEAP reporter activity,[3]; [4],1.09
same,NF-kB SEAP reporter activity,[3]; [5],0.993
same,NF-kB SEAP reporter activity,[3]; [6],0.984
Cl.N=C(N)NC(=O)c1nc(Cl)c(N)nc1N.O.O,NF-kB SEAP reporter activity,"[1]; library stock concentration (final ~1000-fold dilution): 10 mM water, cytotoxicity flag (confluency mask): not cytotoxic, agonist: Imiquimod (TLR7) […]",0.827
same,NF-kB SEAP reporter activity,"[1]; library stock concentration (final ~1000-fold dilution): 10 mM water, cytotoxicity flag (confluency mask): not cytotoxic, agonist: MPLA (TLR4) […]",1.01
CC(C)(C)c1cc(C(=O)/C(C#N)=N/Nc2cccc(Cl)c2)no1,NF-kB SEAP reporter activity,[1]; [7],1.11
same,NF-kB SEAP reporter activity,[1]; [8],1.91
CC(C)(C)c1cc(C(=O)/C(C#N)=N/Nc2cccc(Cl)c2)no1 (library stock concentration (final ~1000-fold dilution): 10 mM),NF-kB SEAP reporter activity,[3]; agonist: LPS (TLR4) 0.1 ug/mL,4.18
same,NF-kB SEAP reporter activity,[3]; [4],1.16
same,NF-kB SEAP reporter activity,[3]; [5],0.423
same,NF-kB SEAP reporter activity,[3]; [6],0.673
Cn1nc(C(C)(C)C)cc1C(=O)NC(Cc1cccc(Cl)c1)C(=O)NCC#N (stereo not given),NF-kB SEAP reporter activity,[1]; [7],0.765
same,NF-kB SEAP reporter activity,[1]; [8],1.05
Cn1nc(C(C)(C)C)cc1C(=O)NC(Cc1cccc(Cl)c1)C(=O)NCC#N (stereo not given) (library stock concentration (final ~1000-fold dilution): 10 mM),NF-kB SEAP reporter activity,[3]; agonist: LPS (TLR4) 0.1 ug/mL,1.13
same,NF-kB SEAP reporter activity,[3]; [4],1.14
same,NF-kB SEAP reporter activity,[3]; [5],0.947
same,NF-kB SEAP reporter activity,[3]; [6],0.992
C=C1CCC2C(C)(CO)C(O)CCC2(C)C1C/C=C1/C(=O)OCC1O (stereo not given),NF-kB SEAP reporter activity,[1]; [7],0.933 ± 0.078
same,NF-kB SEAP reporter activity,[1]; [8],0.792 ± 0.1
C=C1CCC2C(C)(CO)C(O)CCC2(C)C1C/C=C1/C(=O)OCC1O (stereo not given) (library stock concentration (final ~1000-fold dilution): 10 mM),NF-kB SEAP reporter activity,[3]; agonist: LPS (TLR4) 0.1 ug/mL,0.565 ± 0.2
same,NF-kB SEAP reporter activity,[3]; [4],0.418 ± 0.039
same,NF-kB SEAP reporter activity,[3]; [5],0.96 ± 0.18
same,NF-kB SEAP reporter activity,[3]; [6],0.65 ± 0.11
Cc1ccc(NC(=O)c2ccnc(C(F)(F)F)c2)cc1-c1cc(OCCO)nc(N2CCOCC2)c1,NF-kB SEAP reporter activity,[1]; [7],1.03
same,NF-kB SEAP reporter activity,[1]; [8],0.836
Cc1ccc(NC(=O)c2ccnc(C(F)(F)F)c2)cc1-c1cc(OCCO)nc(N2CCOCC2)c1 (library stock concentration (final ~1000-fold dilution): 10 mM),NF-kB SEAP reporter activity,[3]; agonist: LPS (TLR4) 0.1 ug/mL,1.01
same,NF-kB SEAP reporter activity,[3]; [4],0.551
same,NF-kB SEAP reporter activity,[3]; [5],0.265
same,NF-kB SEAP reporter activity,[3]; [6],0.438
CC(C)n1cnc2c(NCCc3ccc(O)cc3)nc(-c3csc4ccccc34)nc21 (library stock concentration (final ~1000-fold dilution): 10 mM),NF-kB SEAP reporter activity,[3]; agonist: LPS (TLR4) 0.1 ug/mL,3.02
same,NF-kB SEAP reporter activity,[3]; [4],1.56
same,NF-kB SEAP reporter activity,[3]; [5],0.535
same,NF-kB SEAP reporter activity,[3]; [6],0.662
CC(C)n1cnc2c(NCCc3ccc(O)cc3)nc(-c3csc4ccccc34)nc21,NF-kB SEAP reporter activity,[1]; [7],2.38
same,NF-kB SEAP reporter activity,[1]; [8],2.64
CC(C)C(CO)Nc1nc(Nc2cccc(Cl)c2)c2ncn(C(C)C)c2n1 (stereo not given),NF-kB SEAP reporter activity,[1]; [7],1.19
same,NF-kB SEAP reporter activity,[1]; [8],1.14
CC(C)C(CO)Nc1nc(Nc2cccc(Cl)c2)c2ncn(C(C)C)c2n1 (stereo not given) (library stock concentration (final ~1000-fold dilution): 10 mM),NF-kB SEAP reporter activity,[3]; agonist: LPS (TLR4) 0.1 ug/mL,0.715
same,NF-kB SEAP reporter activity,[3]; [4],1.05
same,NF-kB SEAP reporter activity,[3]; [5],1.22
same,NF-kB SEAP reporter activity,[3]; [6],0.679
Nc1nc(NCCc2ccc(O)cc2)nc2nc(-c3ccco3)nn12,NF-kB SEAP reporter activity,[1]; [7],1.7
same,NF-kB SEAP reporter activity,[1]; [8],1.36
Nc1nc(NCCc2ccc(O)cc2)nc2nc(-c3ccco3)nn12 (library stock concentration (final ~1000-fold dilution): 10 mM),NF-kB SEAP reporter activity,[3]; agonist: LPS (TLR4) 0.1 ug/mL,1.81
same,NF-kB SEAP reporter activity,[3]; [4],1.56
same,NF-kB SEAP reporter activity,[3]; [5],1.16
same,NF-kB SEAP reporter activity,[3]; [6],1.41
C=C1CCC2C(C)(COC(=O)CCC(=O)O)C(OC(=O)CCC(=O)O)CCC2(C)C1C=CC1=CCOC1=O (stereo not given) (library stock concentration (final ~1000-fold dilution): 10 mM),NF-kB SEAP reporter activity,[3]; agonist: LPS (TLR4) 0.1 ug/mL,1.34
same,NF-kB SEAP reporter activity,[3]; [4],0.979
same,NF-kB SEAP reporter activity,[3]; [5],1.26
same,NF-kB SEAP reporter activity,[3]; [6],1.02
C=C1CCC2C(C)(COC(=O)CCC(=O)O)C(OC(=O)CCC(=O)O)CCC2(C)C1C=CC1=CCOC1=O (stereo not given),NF-kB SEAP reporter activity,[1]; [7],0.865
same,NF-kB SEAP reporter activity,[1]; [8],1.03
CN1CCN(CCCNc2ncc(Cl)c(-c3cc4c(C(=O)NC5CC5)cccc4s3)n2)CC1.Cl.Cl.Cl,NF-kB SEAP reporter activity,[1]; [7],0.215 ± 0.045
same,NF-kB SEAP reporter activity,[1]; [8],0.2944 ± 0.00089
CN1CCN(CCCNc2ncc(Cl)c(-c3cc4c(C(=O)NC5CC5)cccc4s3)n2)CC1.Cl.Cl.Cl (library stock concentration (final ~1000-fold dilution): 10 mM),NF-kB SEAP reporter activity,[3]; agonist: LPS (TLR4) 0.1 ug/mL,0.313 ± 0.14
same,NF-kB SEAP reporter activity,[3]; [4],0.174 ± 0.0094
same,NF-kB SEAP reporter activity,[3]; [5],0.0865 ± 0.0023
same,NF-kB SEAP reporter activity,[3]; [6],0.134 ± 0.0077
CCO.N#CC(=C(\N)Sc1ccccc1N)/C(C#N)=C(/N)Sc1ccccc1N (library stock concentration (final ~1000-fold dilution): 10 mM),NF-kB SEAP reporter activity,[3]; agonist: LPS (TLR4) 0.1 ug/mL,0.241
same,NF-kB SEAP reporter activity,[3]; [4],0.368
same,NF-kB SEAP reporter activity,[3]; [5],0.0792
same,NF-kB SEAP reporter activity,[3]; [6],0.146
CCO.N#CC(=C(\N)Sc1ccccc1N)/C(C#N)=C(/N)Sc1ccccc1N,NF-kB SEAP reporter activity,[1]; [7],0.206
same,NF-kB SEAP reporter activity,[1]; [8],0.236
CCOC(=O)c1ccc(NC2CCCCC2)c(N)c1,NF-kB SEAP reporter activity,[1]; [7],1.14
same,NF-kB SEAP reporter activity,[1]; [8],1.57
